The source made the active and inactive calls. The calls were made as follows: active = hit-call score of the fitted dose curve at least 0.9, where 1 is the maximum; inactive = score below 0.9.
How the values were obtained:
[1] = read-out: Thrombomodulin, THBD (gene 7056); experiment: BSK_CASM3C_Thrombomodulin: BioMAP Diversity Plus: CASM3C Assay for Thrombomodulin Biomarker Activity (AID 2283051); conditions: primary human coronary artery smooth muscle cells; actives raise or lower the signal;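 also: thrombomodulin protein level measured by ELISA 24 h after dosing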
[2] = read-out: Tissue Factor, F3 (gene 2152); experiment: BSK_CASM3C_TissueFactor: BioMAP Diversity Plus: CASM3C Assay for Tissue Factor Biomarker Activity (AID 2283052); conditions: primary human coronary artery smooth muscle cells; actives raise or lower the signal;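 also: cell surface tissue factor protein level read by ELISA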
[3] = read-out: Interferon-gamma inducible Protein 10 (IP10), CXCL10 (gene 3627); experiment: BSK_hDFCGF_IP10: BioMAP Diversity Plus: hDFCGF Assay for Interferon-gamma inducible Protein 10 (IP10) Biomarker Activity (AID 2283053); conditions: primary human foreskin fibroblasts; actives raise or lower the signal
Outline: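 IP-10 levels, quantified by ELISA, are taken from human foreskin fibroblast cultures 24 h after chemical treatment, with DMSO serving as negative control and baseline for bidirectional analysis.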

[4] = read-out: Urokinase-type plasminogen activator receptor (uPAR), PLAUR (gene 5329); experiment: BSK_CASM3C_uPAR: BioMAP Diversity Plus: CASM3C Assay for Urokinase-type plasminogen activator receptor (uPAR) Biomarker Activity (AID 2283054); conditions: primary human coronary artery smooth muscle cells; actives raise or lower the signal;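 also: cell-surface uPAR protein level quantified by ELISA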
[5] = read-out: Vascular cell adhesion molecule 1 (VCAM1), VCAM1 (gene 7412); experiment: BSK_CASM3C_VCAM1: BioMAP Diversity Plus: CASM3C Assay for Vascular cell adhesion molecule 1 (VCAM1) Biomarker Activity (AID 2283055); conditions: primary human coronary artery smooth muscle cells; actives raise or lower the signal;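 also: VCAM-1 protein level quantified by ELISA on the cells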
[6] = read-out: Collagen III, COL3A1 (gene 1281); experiment: BSK_hDFCGF_CollagenIII: BioMAP Diversity Plus: hDFCGF Assay for Collagen III Biomarker Activity (AID 2283056); conditions: primary human foreskin fibroblasts; actives raise or lower the signal
Outline: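 ELISA read-out of collagen III from human skin fibroblast cultures sampled 24 h post-dosing. Values were derived by bidirectional fitting relative to the DMSO vehicle control.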

[7] = read-out: Epidermal growth factor receptor (EGFR), EGFR (gene 1956); experiment: BSK_hDFCGF_EGFR: BioMAP Diversity Plus: hDFCGF Assay for Epidermal growth factor receptor (EGFR) Biomarker Activity (AID 2283057); conditions: primary human foreskin fibroblasts; actives raise or lower the signal
Outline: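 Measured by ELISA: EGFR levels on primary human foreskin fibroblasts 24 h after chemical treatment, analysed relative to DMSO with bidirectional fitting.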

[8] = read-out: Interleukin-8 (IL8), CXCL8 (gene 3576); experiment: BSK_hDFCGF_IL8: BioMAP Diversity Plus: hDFCGF Assay for Interleukin-8 (IL8) Biomarker Activity (AID 2283058); conditions: primary human foreskin fibroblasts; actives raise or lower the signal
Outline: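 Cells used are human skin primary fibroblasts. Chemical is added, cultures run 24 h, then IL-8 is quantified by ELISA, and gain or loss versus DMSO control is fitted in both directions.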

[9] = BSK_hDFCGF_Proliferation: Cell Proliferation Assessment in the BioMAP Diversity Plus: hDFCGF Assay (AID 2283059); conditions: primary human foreskin fibroblasts;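 also: curves fitted for both rise and fall of signal versus DMSO baseline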
Outline: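 Total protein read at 560 nm after 0.1% SRB staining of TCA-fixed human skin fibroblasts, […]. Activity is fitted in both directions relative to DMSO as baseline.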

[10] = read-out: Macrophage colony-stimulating factor (MCSF), CSF1 (gene 1435); experiment: BSK_hDFCGF_MCSF: BioMAP Diversity Plus: hDFCGF Assay for Macrophage colony-stimulating factor (MCSF) Biomarker Activity (AID 2283060); conditions: primary human foreskin fibroblasts; actives raise or lower the signal
Outline: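 Primary human foreskin fibroblasts dosed with chemical; 24 h later, M-CSF quantified by ELISA; curves fitted in both directions vs DMSO negative control.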

[11] = BSK_hDFCGF_SRB: Viability Assessment in the BioMAP Diversity Plus: hDFCGF Assay (AID 2283061); conditions: primary human foreskin fibroblasts;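 also: cells exposed to compound for 24 h before the read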
Outline: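 Readout is SRB absorbance at 560 nm, reflecting total protein in parallel cultures of human foreskin fibroblasts harvested 24 h after chemical dosing. Activity was fitted bidirectionally relative to DMSO.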

[12] = read-out: TIMP metallopeptidase inhibitor 1 (TIMP1), TIMP1 (gene 7076); experiment: BSK_hDFCGF_TIMP1: BioMAP Diversity Plus: hDFCGF Assay for TIMP metallopeptidase inhibitor 1 (TIMP1) Biomarker Activity (AID 2283062); conditions: primary human foreskin fibroblasts; actives raise or lower the signal
Outline: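 Human skin fibroblasts (primary), hDFCGF system; compound exposure 24 h; TIMP-1 by ELISA; bidirectional fit vs DMSO negative control; overt cytotoxicity by SRB in parallel wells.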

[13] = read-out: Monokine induced gamma interferon (MIG), CXCL9 (gene 4283); experiment: BSK_hDFCGF_MIG: BioMAP Diversity Plus: hDFCGF Assay for Monokine induced gamma interferon (MIG) Biomarker Activity (AID 2283063); conditions: primary human foreskin fibroblasts; actives raise or lower the signal
Outline: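 Chemicals were added to primary human foreskin fibroblast cultures, which were sampled 24 h later. MIG levels were then quantified by ELISA and responses fitted in both directions relative to DMSO.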

[14] = read-out: Matrix Metallopeptidase 1 (MMP1), MMP1 (gene 4312); experiment: BSK_hDFCGF_MMP1: BioMAP Diversity Plus: hDFCGF Assay for Matrix Metallopeptidase 1 (MMP1) Biomarker Activity (AID 2283064); conditions: primary human foreskin fibroblasts; actives raise or lower the signal
Outline: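 hDFCGF primary fibroblasts (human foreskin); chemical added; 24 h; MMP1 by ELISA; bidirectional fit vs DMSO.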

[15] = read-out: Vascular cell adhesion molecule 1 (VCAM1), VCAM1 (gene 7412); experiment: BSK_hDFCGF_VCAM1: BioMAP Diversity Plus: hDFCGF Assay for Vascular cell adhesion molecule 1 (VCAM1) Biomarker Activity (AID 2283065); conditions: primary human foreskin fibroblasts; actives raise or lower the signal;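 as to AC50: VCAM-1 protein level quantified by ELISA after 24 h chemical exposure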
Outline: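 Human foreskin fibroblast primary cells, chemical exposure 24 h; VCAM-1 by ELISA; bidirectional fit, DMSO = negative control/baseline.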

[16] = read-out: Plasminogen activator inhibitor-1 (PAI1), SERPINE1 (gene 5054); experiment: BSK_hDFCGF_PAI1: BioMAP Diversity Plus: hDFCGF Assay for Plasminogen activator inhibitor-1 (PAI1) Biomarker Activity (AID 2283066); conditions: primary human foreskin fibroblasts; actives raise or lower the signal
Outline: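 PAI-1 levels, determined by ELISA, served as the endpoint in human foreskin fibroblast cultures exposed to compound for 24 h, with DMSO as baseline.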

[17] = read-out: Intercellular Adhesion Molecule 1 (ICAM1), ICAM1 (gene 3383); experiment: BSK_KF3CT_ICAM1: BioMAP Diversity Plus: KF3CT Assay for Intercellular Adhesion Molecule 1 (ICAM1) Biomarker Activity (AID 2283067); conditions: primary human keratinocytes with fibroblasts; actives raise or lower the signal
Outline: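 ICAM-1 levels are measured by ELISA 24 h after dosing a primary human co-culture of keratinocytes and foreskin fibroblasts. Activity in either direction is fitted relative to DMSO vehicle.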

[18] = read-out: Interferon-gamma inducible Protein 10 (IP10), CXCL10 (gene 3627); experiment: BSK_KF3CT_IP10: BioMAP Diversity Plus: KF3CT Assay for Interferon-gamma inducible Protein 10 (IP10) Biomarker Activity (AID 2283068); conditions: primary human keratinocytes with fibroblasts; actives raise or lower the signal
Outline: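 Human keratinocyte plus foreskin fibroblast primary co-culture exposed to test chemical for 24 h; IP-10 measured by ELISA. Concentration-response fitted bidirectionally against DMSO control as baseline.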

[19] = BSK_KF3CT_SRB: Viability Assessment in the BioMAP Diversity Plus: KF3CT Assay (AID 2283069); conditions: primary human keratinocytes with fibroblasts;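 also: total protein by sulforhodamine B staining as a cytotoxicity measure; read 24 h after compound addition; fitted for both signal gain and loss against DMSO baseline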
Outline: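 Keratinocytes co-cultured with foreskin fibroblasts (human primary); chemical added, 24 h; fix 10% TCA, stain 0.1% SRB, A560. Bidirectional fit vs DMSO.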

[20] = read-out: Interleukin-1 alpha (IL1a), IL1A (gene 3552); experiment: BSK_KF3CT_IL1a: BioMAP Diversity Plus: KF3CT Assay for Interleukin-1 alpha (IL1a) Biomarker Activity (AID 2283070); conditions: primary human keratinocytes with fibroblasts; actives raise or lower the signal
Outline: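 Chemicals were dosed onto co-cultured human keratinocytes and foreskin fibroblasts, IL-1a was quantified by ELISA at 24 h, and activity was fitted in both directions relative to DMSO controls.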

Measured: AC50

CCOP(=S)(OCC)Oc1ccc([N+](=O)[O-])cc1
active: [1] 15.4 µM | [3] 20 µM | [9] 14.2 µM | [10] 9.79 µM | [15] 20 µM | [16] 20 µM | [18] 32.7 µM
inactive: all other assays above

CCOP(=O)(SC(C)CC)N1CCSC1=O (centres undefined)
active: [18] 0.704 µM
inactive: all other assays above

CCOP(=S)(OCC)OC(Cl)C(Cl)(Cl)Cl (centres undefined)
active: [1] 11.4 µM | [3] 26.3 µM | [6] 11.1 µM | [10] 31.8 µM | [15] 29.4 µM | [19] 26.7 µM
not listed: [14]
inactive: all other assays above

Reference: PubChem BioAssay (EPA / NIEHS)
